Test results as given in PubChem BioAssay (Tox21).
Inconclusive results are not listed. Values without a mark were called inactive. Active and inactive are the calls of the source. Calls follow the shape of the dose curve; as a rule, active = well fitted cell-killing curve with a large enough effect in the repeat runs; inconclusive = weak or mixed curves, or effect the other way; inactive = flat fitted curve, though single readings scatter.
% is scaled to controls: 0 for no effect and ±100 for the full control effect; potency is read from the fitted curve at half-maximal effect.

Experiment: Nuclear factor erythroid 2-related factor 2/antioxidant responsive element (Nrf2/ARE) small molecule agonists: qHTS cell viability counter screen in human keratinocytes (AID 1919968); also: nearly all actives have a fitted effect of over 55% in size
Details: KeratinoSens HaCaT ARE cells viability, CellTiter-Fluor, 24 h; series mostly up to 92.4 µM; activity change, negative = cytotoxicity: at the top concentration
Text: U.S. Tox21 Program National Center for Advancing Translational Sciences [NCATS] Division of Preclinical Innovation [DPI] U.S. Environmental Protection Agency [EPA] National Institutes of Environmental Health Sciences [NIEHS] National Toxicology Program [NTP] U.S. Food and Drug Administration [FDA] Tox21 Assay Overview: Oxidative stress has been implicated in the pathogenesis of a variety of diseases ranging from cancer to neurodegeneration. The antioxidant response element (ARE) signaling pathway plays an important role in the amelioration of oxidative stress. The KeratinoSens (Givaudan, Switzerland) is an in vitro test method which quantifies luciferase induction as a measure of activation of Keap1-Nrf2-antioxidationt/electrophile response element (ARE) dependant pathway in HaCaT human keratinocytes stably transfected with a selectable plasmid. The KeratinoSens assay is a cell-based assay with a reporter cell line to detect potential skin sensitizers by their ability to induce the Nrf2/ARE-response. The activation of the report gene under culture conditions can be detected by ONE-Glo Luciferase Assay System (Promega, Madison, WI). This cell line has been used to screen the Tox21 10K compound library to identify agonists that induce oxidative stress. The cytotoxicity of the Tox21 compound library against the KS-ARE cell line was tested in parallel by measuring the cell viability using CellTiter- Fluor assay system (Promega, Madison, WI) in the same wells.
Tox21 Assay Protocol Summary: HaCaT derived cell line KeratinoSens were dispensed at 1,500 cells/5uL/well in 1536-well white wall/solid bottom plates using a Multidrop Combi (ThermoFisher Scientific, Waltham, MA) dispenser. After the assay plates were incubated at 37 C/5% CO2 for 5 h, 23 nL of compounds dissolved in DMSO, positive controls or DMSO only was transferred to the assay plate by a pintool workstation (Kalypsys, San Diego, CA). The plates were incubated at 37 C/5% CO2 for 23 h, followed by addition of 1uL/well of CellTiter-Fluor reagent into the assay plates using a Flying Reagent Dispenser (Aurora Discovery, San Diego, CA) for cell viability readout that measures cytotoxicity. After 1 h incubation at 37 C/5% CO2 the fluorescence intensity was measured using a ViewLux (PerkinElmer, Shelton, CT) plate reader.
In the case of `C[C@@H](O)[C@H]1C(=O)N2C(C(=O)O)=C(SCCN=CN)C[C@H]12`, the “activity change, negative = cytotoxicity” value is reported as -5.94% [at 42.5 µM]. In the case of `CCC(=O)O[C@H]1[C@H](O[C@@H]2[C@@H](C)[C@H](O[C@H]3C[C@@](C)(OC)[C@@H](O)[C@H](C)O3)[C@@H](C)C(=O)O[C@H](CC)[C@@](C)(O)[C@H](O)[C@@H](C)C(=O)[C@H](C)C[C@@]2(C)O)O[C@H](C)C[C@@H]1N(C)C`, the “activity change, negative = cytotoxicity” value is reported as 0.474% [at 42.5 µM]. For `CC12CCC(C1)C(C)(C)C2O` (stereo not given), the “activity change, negative = cytotoxicity” value was -1.47%. In the case of `Cc1cccc(C)c1NC(=O)CC12CCCN1CCC2`, the “activity change, negative = cytotoxicity” value is reported as 3.94% [at 42.5 µM]. In the case of `NC(=O)Cc1cccc(C(=O)c2ccccc2)c1N`, the “activity change, negative = cytotoxicity” value is reported as 1.89% [at 42.5 µM]. In the case of `C[C@@H]1CCC[C@H](C)N1`, the “activity change, negative = cytotoxicity” value is reported as 2.66% [at 42.5 µM]. For `CC(C)CC(C)(O)C#CC(C)(O)CC(C)C` (stereo not given), the Potency was “inactive”. For `Nc1ccc(N=Nc2ccccc2)c(N)n1`, the Potency was 30.8 µM (active). In the case of `c1cc(C(c2ccc(OCC3CO3)cc2)C(c2ccc(OCC3CO3)cc2)c2ccc(OCC3CO3)cc2)ccc1OCC1CO1` (stereo not given), the Potency is reported as “inactive”. In the case of `CC1=NN(c2ccc(S(=O)(=O)O)cc2)C(=O)C1`, the “activity change, negative = cytotoxicity” value is reported as -8.04%. For `CC(C)CNCC(C)C`, the “activity change, negative = cytotoxicity” value was -1.05%. With `N#C[C@@H]1C[C@@H]2C[C@@H]2N1C(=O)[C@@H](N)C12CC3CC(CC(O)(C3)C1)C2` the “activity change, negative = cytotoxicity” value was 1.72% [at 42.5 µM]. For `Cc1ncsc1CCO`, the “activity change, negative = cytotoxicity” value was 4.41%. In the case of `Cc1ccc2c(ccc3ccccc32)c1`, the “activity change, negative = cytotoxicity” value is reported as -10.9%. For `CCCc1ccccc1`, the “activity change, negative = cytotoxicity” value was 7.53%. With `CCCCCCCCN(C)C` the “activity change, negative = cytotoxicity” value was 3.1%. For `c1ccc2c(c1)Oc1ccccc1S2`, the Potency was “inactive”. For `COc1ccc2cc(C=O)ccc2c1`, the “activity change, negative = cytotoxicity” value was 0.434% [at 42.5 µM]. For `OC/C=C/CO`, the “activity change, negative = cytotoxicity” value was -5.19%. With `Cc1cccc(N)n1` the “activity change, negative = cytotoxicity” value was -3.7%. In the case of `O=S(=O)(O)CC(O)CCl` (stereo not given), the “activity change, negative = cytotoxicity” value is reported as 0.435%. For `CCC(C)(C)C1CCC(=O)CC1`, the “activity change, negative = cytotoxicity” value was -0.249%. With `O=C1c2ccccc2CCc2ccccc21` the Potency was “inactive”. For `O=S(O)CO`, the “activity change, negative = cytotoxicity” value was -0.983%. For `CC1CC(O)CC(C)(C)C1` (stereo not given), the “activity change, negative = cytotoxicity” value was 2.46%. In the case of `O=C(O)c1ccc(CO)o1`, the “activity change, negative = cytotoxicity” value is reported as 3.5%. In the case of `N#CCN(CC#N)CCN(CC#N)CC#N`, the “activity change, negative = cytotoxicity” value is reported as 0.227%. With `Cc1cncc(C)c1` the “activity change, negative = cytotoxicity” value was 0.33%. With `CCOC(=O)n1ccn(C)c1=S` the Potency was “inactive”. With `O=C(O)[C@@H](O)[C@H](O)[C@H](O)[C@@H](O)C(=O)O` the “activity change, negative = cytotoxicity” value was -2.96% [at 42.5 µM]. In the case of `O=C1OCCO1`, the “activity change, negative = cytotoxicity” value is reported as -0.194%. With `C1CCC(SSC2CCCCC2)CC1` the “activity change, negative = cytotoxicity” value was 15.7%. In the case of `NC(=O)c1ccccc1N`, the “activity change, negative = cytotoxicity” value is reported as 1.27%. In the case of `CNc1ccccc1`, the “activity change, negative = cytotoxicity” value is reported as 2.55%. In the case of `CCOC(OCC)C(=O)c1ccccc1`, the “activity change, negative = cytotoxicity” value is reported as 1.72%. With `CC1(C)O[C@H]2CC(=O)OC[C@]23[C@H]2CC[C@@]4(C)[C@H](c5ccoc5)OC(=O)[C@H]5O[C@]54[C@]2(C)C(=O)C[C@@H]13` the “activity change, negative = cytotoxicity” value was 3.62% [at 42.5 µM]. With `Cc1ccc2n[nH]nc2c1` the “activity change, negative = cytotoxicity” value was -3.92%. In the case of `C=CC(=O)NCOCCCC`, the Potency is reported as “inactive”. With `CC(=O)CC(=O)Nc1ccc2[nH]c(=O)[nH]c2c1` the “activity change, negative = cytotoxicity” value was 2.66%. In the case of `C/C=C/C(=O)O`, the Potency is reported as “inactive”.
